The results in this text go back to PubChem BioAssay AID1942 (Johns Hopkins Ion Channel Center, 2009).

SMILES strings stand for the structures. In all, about 2,400 compounds went through this assay and about 580 (24%) were called active. Not all results are given here. Values without a mark were called inactive.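 How the source made its calls: active means activity change at or above the mean plus 3 SD of buffer wells without dofetilide, per plate; inactive means the rest.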

For this test, the target named is Potassium voltage-gated channel subfamily KQT member 2 (Rattus norvegicus) (UniProt O88943). In words: rat KCNQ2 channel activation by compounds alone, confirmation, counter-screen for hERG block protector project, cell-based, CHO, FluxOR thallium flux (AID 1942).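 Further: normalized value minus buffer-control mean plus three SD of buffer wells.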 To be noted: CHO-KCNQ2 cells, FluxOR thallium flux fluorescence; at 10 µM; stronger effect = higher value.
Sequence of Potassium voltage-gated channel subfamily KQT member 2 (Rattus norvegicus) (O88943 whole entry, looked up): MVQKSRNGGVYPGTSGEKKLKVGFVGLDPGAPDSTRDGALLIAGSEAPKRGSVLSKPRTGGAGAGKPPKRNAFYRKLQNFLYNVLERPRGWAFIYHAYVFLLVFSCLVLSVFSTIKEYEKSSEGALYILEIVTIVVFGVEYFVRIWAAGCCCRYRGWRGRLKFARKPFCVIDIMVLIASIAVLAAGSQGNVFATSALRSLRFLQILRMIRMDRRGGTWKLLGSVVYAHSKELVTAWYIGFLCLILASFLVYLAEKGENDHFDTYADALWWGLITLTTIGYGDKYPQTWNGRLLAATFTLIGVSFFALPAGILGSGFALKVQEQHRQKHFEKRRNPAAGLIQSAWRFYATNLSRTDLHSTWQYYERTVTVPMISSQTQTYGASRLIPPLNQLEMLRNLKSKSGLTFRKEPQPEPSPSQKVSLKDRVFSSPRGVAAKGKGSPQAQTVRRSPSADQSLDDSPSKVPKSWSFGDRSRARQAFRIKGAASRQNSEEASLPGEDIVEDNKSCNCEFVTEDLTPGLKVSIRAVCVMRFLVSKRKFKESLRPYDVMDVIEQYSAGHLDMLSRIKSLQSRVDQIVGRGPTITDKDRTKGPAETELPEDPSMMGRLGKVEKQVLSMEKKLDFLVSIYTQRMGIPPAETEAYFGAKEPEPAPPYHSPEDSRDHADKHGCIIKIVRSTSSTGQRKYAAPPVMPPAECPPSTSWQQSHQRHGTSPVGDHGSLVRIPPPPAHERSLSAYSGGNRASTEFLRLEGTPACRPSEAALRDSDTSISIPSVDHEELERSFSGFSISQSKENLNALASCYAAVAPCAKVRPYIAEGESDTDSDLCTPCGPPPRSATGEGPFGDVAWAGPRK
Turning to `O=c1c2[nH]c3ccccc3c2nc2n1CCCS2`, the activity change, less the hit threshold was 9.5% (active).

On to `CS(=O)(=O)c1sc(C(=O)NC(=S)Nc2ccc(OC(F)(F)F)cc2)c2c1C=CCC2`, for which the activity change, less the hit threshold is -11%.

For `Clc1ccc(Nc2ccc(Cl)nn2)cc1`, the activity change, less the hit threshold is 7.4% (active). In the case of `COc1cc(/C=C/C(=O)O)ccc1OS(=O)(=O)c1cc(C)ccc1C` it was -16.4%. In the case of `Cc1ccc(C(=O)NC(=S)Nc2ccccc2C(F)(F)F)cc1` it was -24.5%; in that of `O=[N+]([O-])c1cc(Cl)cc(/C=N/NC(=S)Nc2ccc(S(=O)(=O)N3CCOCC3)cc2)c1O`, 29.8% (active).

As to `COCCn1c(=S)[nH]c2sc3c(c2c1=O)CCC(C)C3` (configuration not stated), the activity change, less the hit threshold was 51.5% (active).

For the compound `S=C(NCc1ccco1)N1CCN(c2nc(-c3ccccc3)cs2)CC1`, the activity change, less the hit threshold is -24.1%. Take `O=[N+]([O-])c1cccc(/C=C/c2nc(C=Nc3ccccc3)c(O)o2)c1`: the activity change, less the hit threshold was -18.2%. In the case of `CCOc1ccc(/C=C2\CCc3ccccc3C2=O)cc1` it was -13.5%; in that of `CCCCNC(=S)N/N=C/C1=CCC2CC1C2(C)C` (configuration not stated), -17.2%.

Consider `O=C(CCC(=O)Nc1ccccc1)NNC(=O)c1ccco1`, for which the activity change, less the hit threshold is -23.9%.

Take `COc1cc(/C=C2/C(=O)NN(c3ccccc3)C2=O)cc(Br)c1O`: the activity change, less the hit threshold is -17.5%. In the case of `C=CCn1c(SCC(N)=O)nc2scc(-c3ccc(C)o3)c2c1=O` it was 1.7% (active); in that of `Cc1sc2ncnc(SCC(=O)c3ccc(O)cc3O)c2c1C`, 2.9% (active). As for `CC(=O)c1cccc(NC(=O)NCc2cccs2)c1`, the figure is -14.9%; as for `COC(=O)c1c(NS(=O)(=O)Cc2ccccc2)sc2c1CCCC2`, 42.1% (active).

Consider `Cc1ccc(-n2ccc(=O)c(C(=O)Nc3ccc(S(=O)(=O)Nc4nccs4)cc3)n2)cc1`, for which the activity change, less the hit threshold was -13.6%. `COCCN1C(=O)C(=O)/C(=C(/O)c2ccc(S(=O)(=O)N3CCOCC3)cc2)C1c1ccc(OC)c(OC)c1` (configuration not stated): the activity change, less the hit threshold was -17.7%. As for `Cc1ccc(C(=C2C3C=CC2C2C(=O)NC(=O)C32)c2ccc(C)cc2)cc1` (configuration not stated), the figure is -17.1%; as for `Fc1ccc2nc(Nc3nc4c(F)cc(F)cc4s3)sc2c1`, -10.7%. As for `O=C(Nc1c[nH]c(=O)[nH]c1=O)c1ccc2c(c1)C(=O)N(c1cccc([N+](=O)[O-])c1)C2=O`, the figure is -9.9%; as for `O=C(Cn1nnc(-c2cccc(C(F)(F)F)c2)n1)N1CCCCCC1`, 13.3% (active); as for `O=c1c(Cc2ccccc2)c(O)nc2n1CCCS2`, -10.3%. In the case of `Cn1cc(CCC(=O)N2CCCC(Nc3ccc(F)cc3)C2)cn1` (configuration not stated) it was -23.8%; in that of `COCCN(C(=O)CSc1nnc(C)n1Cc1ccccc1)c1c(N)n(CC(C)C)c(=O)[nH]c1=O`, -21.8%; in that of `Cc1ccc(C(=O)NC(=S)N(C)C2CCCCC2)cc1`, 5.4% (active). As for `C=CCNC(=S)Nc1sc2c(c1C(=O)OCC)CC(C)(CC)OC2` (configuration not stated), the activity change, less the hit threshold was 15.9% (active). Consider `Nc1nnc(SCC(=O)OCc2ccc(F)cc2)s1`, for which the activity change, less the hit threshold was -16.7%. In the case of `O=C(CNC(=S)NC(=O)c1ccc(Br)o1)c1ccccc1` it was -11.7%; in that of `N#Cc1cc(-c2ccccc2)nnc1Oc1ccccc1`, -14.7%.

`Cc1ccc(S(=O)(=O)Nc2c(C)[nH]c(=O)[nH]c2=O)cc1C`: the activity change, less the hit threshold is -17.9%. In the case of `COc1cc(OC)cc(-c2nc3ccccc3c(=O)n2OC(=O)c2ccc(Br)cc2)c1` it was -12.9%; in that of `Cn1nnnc1Sc1ncnc2scc(-c3ccc(F)cc3)c12`, -21.3%.

Turning to `COc1ccc(C2CC(c3ccc(Cl)cc3Cl)Nc3nc(N)nn32)cc1OC` (configuration not stated), the activity change, less the hit threshold is -21.7%. In the case of `COCCN1C(=O)c2oc3cc(C)c(C)cc3c(=O)c2C1c1ccc(O)cc1` (configuration not stated) it was -0.6%; in that of `O=C1CC(N2CCN(c3ccccc3Cl)CC2)C(=O)N1c1ccc(F)cc1` (configuration not stated), -9.2%. In the case of `OC(COC(c1ccccc1)c1ccccc1)CN1CCCCC1` (configuration not stated) it was -23.9%; in that of `Cc1ccc2nc(NC(=S)NC(=O)c3ccco3)sc2c1`, -6.5%; in that of `O=C(Nc1nc(=O)c2ccccc2s1)c1ccc(Cl)cc1`, -5.6%. With `CC1=NN(c2ccccc2)C(=O)/C1=C/c1ccc(-c2ccc(C)c(C(=O)O)c2)o1`, the activity change, less the hit threshold is -18.9%. As for `C=CCN(CC=C)C(=S)NC(=O)c1ccc([N+](=O)[O-])cc1`, the figure is 48.5% (active). As for `CN(C(=O)c1ccc(Cl)c(S(=O)(=O)N2CCOCC2)c1)c1ccccc1C(=O)O`, the figure is -1.7%; as for `COc1cc(OC)cc(C(=O)NNC(=O)C(=O)Nc2cc(OC)c(Cl)cc2OC)c1`, 49.6% (active); as for `OC(CNCCc1ccc(C(F)(F)F)cc1)COc1cccc2ccccc12` (configuration not stated), -39.6%. As for `O=C(NC(=S)N1CCN(c2nc(-c3ccccc3)cs2)CC1)c1cncc(Br)c1`, the figure is 45.1% (active); as for `Cc1nn(CCC(=O)NNC(=S)Nc2ccc(F)cc2)c(C)c1[N+](=O)[O-]`, -18.9%.

For `Cc1ccc(SCc2ccc(C(=O)N3CCCC3)cc2)cc1`, the activity change, less the hit threshold is -13.9%. As for `Cn1cnnc1SCC(=O)NCc1ccccc1`, the figure is -24.1%. Take `COC(=O)CSc1nc(N2CCCCC2)c2c(c1C#N)CCCC2`: the activity change, less the hit threshold is -6.4%. As for `Cc1ccc(Nc2nc(-c3cccs3)cs2)nc1`, the figure is -16.1%; as for `O=C(O)c1cccc(C(=O)Nc2cccc(NC(=O)C3CCCO3)c2)c1` (configuration not stated), -21.4%.
